Bioassay records: PubChem BioAssay, National Center for Advancing Translational Sciences (NCATS)
In the library only some 9.2% were active in any assay of this set; here they are far more common.
SMN2 splice enh = qHTS Assay for Enhancers of SMN2 Splice Variant Expression | 210,000 tested, 2.8% active | Potency, µM (top dose mostly 46.1 µM), for the others: at the top dose activity change, positive = activation, most hits filed as activators | HEK293 SMN2-luciferase splicing reporter, luminescence, 30-36 h | AID 1458, 2008; also: % of control where 0% means no effect; nearly all actives have a fitted effect of over 55% in size
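HEK293 cells carry an SMN2 minigene-luciferase reporter in which exon 7 inclusion puts luciferase in frame. Cells were seeded at 2000 cells/well, attached for 10-12 hours, then exposed to compounds for 30-36 hours at 37C before ONE-Glo luminescence.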
ELG1 repair inh = qHTS screen for small molecules that inhibit ELG1-dependent DNA repair in human embryonic kidney (HEK293T) cells expressing luciferase-tagged ELG1; HEK293T ELG1-luciferase reporter, luminescence, 16 h; DNA damage induced by 5-fluorouridine; Potency, µM (series often up to 46.1 µM), inactives show at the top dose activity change, negative = inhibition, usual class: inhibitors; AID 504467, 2011; 330,000 tested, 2.3% active; also: % is scaled to controls: 0 for no effect and ±100 for the full control effect; nearly all actives have a fitted effect of over 55% in size
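Luminescence from the luciferase reporter, measured 30 min after ONE-Glo reagent at room temperature, was the read-out. Beforehand, 2,000 cells per well were exposed for 16 hr at 37 °C to 5-fluorouridine together with compound or vehicle.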
ELG1 genotoxic = qHTS screen for small molecules that induce genotoxicity in human embryonic kidney (HEK293T) cells expressing luciferase-tagged ELG1; HEK293T ELG1-luciferase reporter, luminescence, 16 h; Potency, µM (doses to about 46 µM), for the others: at the highest dose activity change, positive = activation, most hits filed as activators; 330,000 tested, 1.3% active; AID 504466, 2011; also: % of control where 0% means no effect; nearly all actives have a fitted effect of over 60% in size
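Step 1: seed 2,000 HEK293T ELG1-luciferase cells per well. Step 2: add compound or DMSO, incubate 16 hr at 37 °C. Step 3: ONE-Glo, 30 min at room temperature, read luminescence.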
FLuc counter = qHTS profiling assay for firefly luciferase inhibitor/activator using purifed enzyme and Km concentrations of substrates (counterscreen for miR-21 project). Luciferin 4-monooxygenase (Photinus pyralis), P08659. purified FLuc, Km substrates, luminescence inhibition. Potency, µM (highest dose often 57.5 µM), without a hit: top-dose activity change, negative = inhibition, hits mostly inhibitors. 360,000 tested, 6.9% active;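 also: plate controls were vehicle for no effect and reference inhibitor for full effect; nearly all actives have a fitted effect of over 55% in size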
Target sequence (P08659 whole entry, looked up): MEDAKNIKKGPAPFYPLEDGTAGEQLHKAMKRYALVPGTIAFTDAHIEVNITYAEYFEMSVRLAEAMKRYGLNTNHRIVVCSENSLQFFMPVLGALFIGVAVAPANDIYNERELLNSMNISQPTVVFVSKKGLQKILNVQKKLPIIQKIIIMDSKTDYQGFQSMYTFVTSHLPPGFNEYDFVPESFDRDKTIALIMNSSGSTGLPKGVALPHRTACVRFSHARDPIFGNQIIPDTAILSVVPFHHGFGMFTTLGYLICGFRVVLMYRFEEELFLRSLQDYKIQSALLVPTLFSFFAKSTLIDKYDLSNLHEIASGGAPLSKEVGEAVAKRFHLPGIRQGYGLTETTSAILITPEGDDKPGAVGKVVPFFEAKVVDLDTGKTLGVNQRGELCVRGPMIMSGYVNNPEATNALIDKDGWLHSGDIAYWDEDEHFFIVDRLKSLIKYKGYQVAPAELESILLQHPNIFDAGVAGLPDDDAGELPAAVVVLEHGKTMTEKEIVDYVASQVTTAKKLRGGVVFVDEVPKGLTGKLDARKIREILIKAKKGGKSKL
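Biochemical qHTS of compounds, final roughly 60 µM downward over six points, against 10 nM purified firefly luciferase using Km concentrations of substrates (10 uM D-luciferin, 10 uM ATP) in Tris acetate pH 7.5 buffer; luminescence output.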
NPC1 promoter act = qHTS Assay for NPC1 Promoter Activators. Huh7 NPC1 promoter luciferase reporter, 24 h. Potency, µM (titrated, usually from 9.22 µM), for inactives: top-dose activation, actives largely listed as activators. 320,000 tested, 2.4% active. AID 485313, 2010; also: % of control where 0% means no effect; nearly all actives have a fitted effect of over 60% in size
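In 1536-well qHTS, Huh7 cells harboring an NPC1 promoter–luciferase construct received compound for 24 h; activation was quantified by luminescence following luciferase reagent addition.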
Rab9 promoter act = qHTS Assay for Rab9 Promoter Activators | Potency, µM (titrated, usually from 9.22 µM), for inactives: at the top dose activation, negative = inhibition, actives largely listed as activators | 320,000 tested, 2.8% active | Huh7 Rab9 promoter-luciferase reporter, luminescence, 24 h; also: % of control where 0% means no effect; nearly all actives have a fitted effect of over 60% in size
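Cell-based reporter: Huh7 stable for Rab9 promoter-driven luciferase, plated in reduced-serum medium with 10% FBS at 1500 cells/well, compound-treated 24 h at 37 °C, luminescence read after 10 min reagent.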
Starred values were filed as active, the others as inactive; ? = inconclusive; · = no result shown; [ ] = remark or other dose. Calls follow the shape of the dose curve; as a rule, active = well fitted curve in the direction sought with a large enough effect; inconclusive = small, poorly fitted or top-dose-only effect, or another doubt; inactive = no such curve, though single readings can be large; an effect the other way counts as inactive or inconclusive. Potency is read from the fitted curve at half-maximal effect.

SMILES	SMN2 splice enh	ELG1 repair inh	ELG1 genotoxic	FLuc counter	NPC1 promoter act	Rab9 promoter act
O=C/C(=C\Nc1ccccn1)c1nc2ccccc2o1	25%	11%	1%	13µM*	13%	5%
O=C(C1CCN(S(=O)(=O)c2cccc3cccnc23)CC1)N1CCn2c1nc1ccccc12	-32%	23µM*	-14%	0%	-4%	-10%
CCc1ccc(-c2cc(C(=O)NN3CCOCC3)c3ccccc3n2)s1	12%	?	10%	7.6µM*	1%	1%
Cc1ccc(-n2cnc3sc(C)c(C)c3c2=O)cc1	13µM*	?	?	?	?	2.5µM*
CCN(C[C@H]1N[C@@](C)(C(=O)OC)[C@H]2C(=O)N(C)C(=O)[C@@H]12)S(=O)(=O)c1ccc(OC)cc1	·	0%	3%	·	·	·
COc1ccc(NS(=O)(=O)c2cccc(C(=O)NN=C(C)c3ccco3)c2)cc1	·	0%	-1%	·	·	·
O=C(Nc1nc2c(s1)CCCC2)c1cccs1	3.2µM*	?	?	1.1µM*	2.8µM*	0.71µM*
O=c1c2ccccc2nc2sc3ccccc3n12	14µM*	?	?	5.4µM*	4µM*	4µM*
Cc1cccc(NC(=O)CNC(=O)c2cccc(S(=O)(=O)NCc3cccs3)c2)c1C	·	-17%	-4%	·	-3%	1%
O=C(Cc1cccs1)Nc1nc2c(s1)CCCC2	13µM*	?	?	17µM*	?	2.8µM*
COc1ccc(NC(=O)CCNS(=O)(=O)c2ccc3c(c2)CC(C)N3C(C)=O)cc1 (centres undefined)	·	-8%	-2%[9.26 µM]	-1%	-1%	-7%
Cc1ccc(Cl)cc1NC(=O)c1ccccc1OCC(=O)N1CCOCC1	·	?	-8%	-9%	3%	7%
CSc1ncccc1C(=O)OCC(=O)NC1CCC(C)CC1 (centres undefined)	·	?	1%	-4%	0%	-8%
O=S(=O)(c1cccc(S(=O)(=O)N2CCCC2)c1)c1cccc(S(=O)(=O)N2CCCC2)c1	-33%	21µM*	-10%	0%	1%	-10%
COc1ccc(C(=O)c2sc(NC(C)C)nc2N)cc1OC	30%	?	-1%	-1%	-2%	2%
Cc1ccc(-n2nnc(-c3nccs3)n2)cc1	·	?	0.23µM*	0.12µM*	?	?
C/C=C/CSc1nc2c(c(=O)[nH]c(=O)n2C)n1Cc1ccc(C)cc1	-3%	1%	21µM*	2%	0%	0%
CCCCCNC(=O)c1ccc2c(=O)[nH]c3c(C(=O)NCC4CCCO4)sc(=S)n3c2c1 (centres undefined)	20%	0%	-12%	?	-1%	-2%
CC(C)[C@H](NS(=O)(=O)c1ccccc1F)C(=O)NC1CCCCC1	·	5.2µM*	2%	·	·	·
CCOC(=O)N1CCN(C(=O)c2ccc(N(Cc3ccccc3)S(C)(=O)=O)cc2)CC1	2%	0%	0%	0%	-2%	1%
COc1cc(C=O)ccc1OCCOCCOc1cc(C)ccc1Cl	·	-20%	-3%	-12%	-1%	-3%
NC(=O)c1cc[n+](CC2=C(C(=O)O)N3C(=O)[C@@H](NC(=O)[C@@H](c4ccccc4)S(=O)(=O)[O-])[C@H]3SC2)cc1	16%	·	·	·	3%[46.1 µM]	0%[46.1 µM]
Cc1nn(-c2ccccc2)c(/N=C/c2ccc(O)cc2)c1-c1ccccc1	18µM*	?	14%	-5%	?	?
COC(=O)c1ccc(N(CC(=O)NC2CCCC2)C(=O)c2ccc(C)s2)cc1	·	-9%	-10%	1%	2%	2%
CC(=O)c1c(C)[nH]c(C(=O)Nc2cccc(C)n2)c1C	·	?	1.6µM*	8.5µM*	0.35µM*	0.45µM*
CCOc1ccc(-c2cc(CCCC(=O)NCCc3cc(OC)c(OC)c(OC)c3)no2)cc1	-17%	·	·	13µM*	·	·
COc1ccc(-c2nnc(-c3ccccc3O)o2)cc1	·	?	?	2.4µM*	?	?
CC(OC(=O)c1ccc(-n2cnnn2)cc1)C(=O)N(C)c1ccccc1 (centres undefined)	·	10%	-3%	-1%	-4%	3%
